The source of these data is PubChem BioAssay (EPA / NIEHS).

As a reminder, the AC50 is the midpoint of the concentration-response curve, whichever way the signal moves.

The structures appear in SMILES notation. Values joined by “and” are separate entries in the source; they are usually repeats but may differ in a detail not shown here. Equal entries are not always repeated. Records with an inconclusive call do not appear. The source holds several records for some structures; these can differ, active in one and inactive in another. Active and inactive are the calls of the source. The calls were made as follows: active = hit-call score of the fitted dose curve at least 0.9, where 1 is the maximum; inconclusive = response in the unintended direction; inactive = score below 0.9.

human Caspase 8 (CASP8), CASP8 (gene 841), sequence (Q14790 whole entry, looked up): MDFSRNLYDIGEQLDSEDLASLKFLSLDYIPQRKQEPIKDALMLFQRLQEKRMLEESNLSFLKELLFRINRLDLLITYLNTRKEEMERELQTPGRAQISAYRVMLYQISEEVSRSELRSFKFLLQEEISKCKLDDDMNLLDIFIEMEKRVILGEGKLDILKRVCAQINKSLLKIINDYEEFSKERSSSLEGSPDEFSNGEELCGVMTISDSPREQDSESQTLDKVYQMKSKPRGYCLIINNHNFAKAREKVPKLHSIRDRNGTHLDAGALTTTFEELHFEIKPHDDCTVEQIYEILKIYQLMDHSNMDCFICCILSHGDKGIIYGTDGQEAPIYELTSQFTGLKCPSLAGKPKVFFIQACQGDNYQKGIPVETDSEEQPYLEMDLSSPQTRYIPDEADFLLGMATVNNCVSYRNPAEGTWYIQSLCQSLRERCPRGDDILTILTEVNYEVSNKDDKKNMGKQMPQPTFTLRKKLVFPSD
human Aurora Kinase A - serine/threonine-protein Kinase 6 (AurA), AURKA (gene 6790), sequence (O14965 whole entry, looked up): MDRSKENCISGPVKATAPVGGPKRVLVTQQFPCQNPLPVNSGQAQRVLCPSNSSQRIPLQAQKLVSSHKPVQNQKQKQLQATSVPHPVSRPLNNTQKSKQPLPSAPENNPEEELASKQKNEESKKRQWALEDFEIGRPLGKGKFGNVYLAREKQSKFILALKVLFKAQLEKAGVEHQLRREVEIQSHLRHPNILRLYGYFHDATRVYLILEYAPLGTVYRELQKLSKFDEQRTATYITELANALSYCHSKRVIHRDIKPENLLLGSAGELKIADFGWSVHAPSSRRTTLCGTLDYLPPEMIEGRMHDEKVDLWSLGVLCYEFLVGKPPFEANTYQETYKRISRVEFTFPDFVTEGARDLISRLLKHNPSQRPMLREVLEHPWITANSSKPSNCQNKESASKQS
human Caspase 4 (CASP4), CASP4 (gene 837), sequence (P49662 whole entry, looked up): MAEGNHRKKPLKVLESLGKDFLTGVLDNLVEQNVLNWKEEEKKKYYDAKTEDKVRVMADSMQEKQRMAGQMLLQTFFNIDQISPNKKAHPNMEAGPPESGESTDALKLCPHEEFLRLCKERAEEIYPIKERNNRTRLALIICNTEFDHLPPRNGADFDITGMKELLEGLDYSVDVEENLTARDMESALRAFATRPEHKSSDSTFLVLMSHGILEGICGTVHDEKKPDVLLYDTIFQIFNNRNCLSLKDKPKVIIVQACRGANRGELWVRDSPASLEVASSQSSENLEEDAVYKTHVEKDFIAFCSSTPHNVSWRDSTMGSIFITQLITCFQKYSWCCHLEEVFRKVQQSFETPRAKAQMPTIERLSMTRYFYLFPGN

For one assay, the target named is Caspase-3 (Homo sapiens) (UniProt P42574). The experiment in a line: NVS_ENZ_hCASP3: NovaScreen (NVS) Enzymatic Assay for human Caspase 3 (CASP3) (AID 2283139). The method, boiled down: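 Single-concentration screening at 25 uM in duplicate, with concentration-response follow-up to a 50 uM maximum for chemicals passing the threshold. Caspase-3 (human, E. coli-expressed) activity was read as substrate fluorescence after 1 h, with loss of signal relative to DMSO.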
Caspase-3 (Homo sapiens), sequence (P42574 whole entry, looked up): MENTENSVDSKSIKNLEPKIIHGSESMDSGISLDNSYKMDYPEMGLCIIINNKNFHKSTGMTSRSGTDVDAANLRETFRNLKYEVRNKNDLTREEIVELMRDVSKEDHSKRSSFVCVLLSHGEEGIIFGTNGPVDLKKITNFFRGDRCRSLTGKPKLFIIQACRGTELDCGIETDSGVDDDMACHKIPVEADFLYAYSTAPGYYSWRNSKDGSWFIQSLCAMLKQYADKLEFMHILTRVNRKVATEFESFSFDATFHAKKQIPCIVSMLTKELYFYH
With `CC[C@H](C)[C@H]1O[C@]2(C=C[C@@H]1C)C[C@@H]1C[C@@H](C/C=C(\C)[C@@H](O[C@H]3C[C@H](OC)[C@@H](O[C@H]4C[C@H](OC)[C@@H](NC)[C@H](C)O4)[C@H](C)O3)[C@@H](C)/C=C/C=C3\CO[C@@H]4[C@H](O)C(C)=C[C@@H](C(=O)O1)[C@]34O)O2`, the result was inactive.

Regarding `CCOP(=S)(OCC)SCCSCC`, the compound was classed as inactive.

`COP(=O)(NC(C)=O)SC` (configuration not stated): the call was inactive.

Consider `CC(C)=CC1C(C(=O)OCN2C(=O)C3=C(CCCC3)C2=O)C1(C)C` (configuration not stated), for which the half-maximal activity concentration (AC50) was 18.1 µM (active).

With `COc1ccc(C(=CC(=O)N2CCOCC2)c2ccc(Cl)cc2)cc1OC`, the compound was classed as inactive.

The target in the next assay is human Beta-secretase (BACE), BACE1 (gene 23621) (UniProt P56817). The assay is described as follows: NVS_ENZ_hBACE: NovaScreen (NVS) Enzymatic Assay for human Beta-secretase (BACE) (AID 2283140).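 Also: hits are inhibitors that reduce fluorescent substrate signal versus DMSO.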 The method, boiled down: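 SF9-expressed enzyme, cell-free; fluorescent substrate readout after 1 h. Screened at 25 uM single concentration, duplicate; hits retested in concentration series. Activity relative to DMSO baseline, loss-of-signal.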
human Beta-secretase (BACE), BACE1 (gene 23621), sequence (P56817 whole entry, looked up): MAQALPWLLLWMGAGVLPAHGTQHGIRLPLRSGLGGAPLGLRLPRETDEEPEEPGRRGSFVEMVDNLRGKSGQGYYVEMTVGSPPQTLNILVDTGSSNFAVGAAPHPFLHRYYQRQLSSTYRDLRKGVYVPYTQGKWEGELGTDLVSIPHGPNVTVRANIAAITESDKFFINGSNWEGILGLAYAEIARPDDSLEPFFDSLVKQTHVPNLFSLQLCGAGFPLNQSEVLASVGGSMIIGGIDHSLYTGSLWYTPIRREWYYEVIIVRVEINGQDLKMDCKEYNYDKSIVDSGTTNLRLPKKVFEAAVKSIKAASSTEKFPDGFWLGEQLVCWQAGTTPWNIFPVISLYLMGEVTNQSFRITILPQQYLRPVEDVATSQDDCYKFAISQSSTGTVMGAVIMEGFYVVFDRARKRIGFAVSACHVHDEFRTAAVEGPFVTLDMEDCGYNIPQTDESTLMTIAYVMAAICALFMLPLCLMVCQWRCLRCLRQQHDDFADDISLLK
`CC(COc1ccc(Oc2ccccc2)cc1)Oc1ccccn1` (configuration not stated): the concentration at half-maximal activity (AC50) is 37.2 µM (active).

For `CC[C@H](C)[C@H]1O[C@]2(C=C[C@@H]1C)C[C@@H]1C[C@@H](C/C=C(\C)[C@@H](O[C@H]3C[C@H](OC)[C@@H](O[C@H]4C[C@H](OC)[C@@H](NC)[C@H](C)O4)[C@H](C)O3)[C@@H](C)/C=C/C=C3\CO[C@@H]4[C@H](O)C(C)=C[C@@H](C(=O)O1)[C@]34O)O2`, the half-maximal activity concentration (AC50) was 9.68 µM (active).

Consider `CCCCSP(=O)(SCCCC)SCCCC`, for which the call was inactive.

For the compound `CCCCOC(=O)c1ccccc1C(=O)O`, the result was inactive.

Regarding `CON=C(C(=O)OC)c1ccccc1CON=C(C)c1cccc(C(F)(F)F)c1`, the compound was classed as inactive.

As for `C#CCC1=C(C)C(OC(=O)C2C(C=C(C)C)C2(C)C)CC1=O` (configuration not stated), the compound was classed as inactive.

`CC(C)=CC1C(C(=O)OCN2C(=O)C3=C(CCCC3)C2=O)C1(C)C` (configuration not stated): the AC50 was 25 µM (active).

Regarding `CCC(CC)Nc1c([N+](=O)[O-])cc(C)c(C)c1[N+](=O)[O-]`, the call was inactive.

For the compound `CC(C)[C@H](C(=O)O[C@H](C#N)c1cccc(Oc2ccccc2)c1)c1ccc(Cl)cc1`, the half-maximal activity concentration (AC50) is 1.19 µM (active).

Turning to `CN(C)[C@@H]1C(=O)C(C(N)=O)=C(O)[C@@]2(O)C(=O)C3=C(O)c4c(O)cccc4[C@@](C)(O)[C@H]3[C@H](O)[C@@H]12`, the AC50 is 12.6 µM (active) and 7.9 µM (active).

Take `S=C1NCCN1`: the compound was called inactive.

The target of another assay is human AKT serine/threonine Kinase 2 (AKT2), AKT2 (gene 208) (UniProt P31751). The experiment in a line: NVS_ENZ_hAKT2: NovaScreen (NVS) Enzymatic Assay for human AKT serine/threonine Kinase 2 (AKT2) (AID 2283141). The method, boiled down: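 Cell-free fluorescence/electrophoretic mobility shift readout of recombinant human AKT2 activity, 1 h after chemical dosing. Duplicate primary screen at 25 uM, then singleton concentration-response up to 50 uM; loss of signal versus DMSO baseline.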
human AKT serine/threonine Kinase 2 (AKT2), AKT2 (gene 208), sequence (P31751 whole entry, looked up): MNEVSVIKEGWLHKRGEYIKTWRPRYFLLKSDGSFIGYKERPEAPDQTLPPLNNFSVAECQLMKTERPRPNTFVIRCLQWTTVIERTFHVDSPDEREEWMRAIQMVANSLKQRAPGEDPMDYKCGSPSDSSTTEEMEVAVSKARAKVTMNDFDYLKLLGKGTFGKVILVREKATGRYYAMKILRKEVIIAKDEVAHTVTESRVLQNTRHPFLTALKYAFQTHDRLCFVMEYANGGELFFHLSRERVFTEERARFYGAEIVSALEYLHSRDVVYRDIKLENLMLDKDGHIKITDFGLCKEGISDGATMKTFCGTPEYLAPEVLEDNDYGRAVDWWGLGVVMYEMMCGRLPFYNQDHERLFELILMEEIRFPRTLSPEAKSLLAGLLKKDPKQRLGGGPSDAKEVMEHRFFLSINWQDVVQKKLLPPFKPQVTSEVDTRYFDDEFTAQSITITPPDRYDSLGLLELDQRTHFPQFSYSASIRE
Take `CSc1nc(NC(C)C)nc(NC(C)C)n1`: the outcome was inactive.

As to `O=C(O)c1cc(Oc2ccc(C(F)(F)F)cc2Cl)ccc1[N+](=O)[O-]`, the call was inactive.

As to `CSc1nnc(C(C)(C)C)c(=O)n1N`, the compound was classed as inactive.

As to `Nc1c(Cl)cc([N+](=O)[O-])cc1Cl`, the compound was classed as inactive.

In a further assay the target is human Aurora Kinase A - serine/threonine-protein Kinase 6 (AurA), AURKA (gene 6790) (UniProt O14965). The assay is described as follows: NVS_ENZ_hAurA: NovaScreen (NVS) Enzymatic Assay for human Aurora Kinase A - serine/threonine-protein Kinase 6 (AurA) (AID 2283142). In short, it runs like this:
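Recombinant human AurA activity read by fluorescence after mobility-shift separation of product from substrate; 1 hour incubation. Chemicals first run in duplicate at 25 uM, then concentration series to 50 uM if over threshold; fitted relative to DMSO.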
Take `CC(C)[C@H](C(=O)O[C@H](C#N)c1cccc(Oc2ccccc2)c1)c1ccc(Cl)cc1`: the compound was called inactive.

As for `CN(C)[C@@H]1C(=O)C(C(N)=O)=C(O)[C@@]2(O)C(=O)C3=C(O)c4c(O)cccc4[C@@](C)(O)[C@H]3[C@H](O)[C@@H]12`, the AC50 is 29.4 µM (active).

In the case of `S=C1NCCN1`, the result was inactive.

A further assay addresses human Caspase 4 (CASP4), CASP4 (gene 837) (UniProt P49662). The experiment in a line: NVS_ENZ_hCASP4: NovaScreen (NVS) Enzymatic Assay for human Caspase 4 (CASP4) (AID 2283143). In short, it runs like this: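 Compounds were first tested in duplicate at 25 uM, and hits were titrated singly to a 50 uM maximum. Recombinant protease from E. coli was read by fluorescence 2 h post-dose, and activity loss was fitted against the DMSO baseline.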
`CN(C)[C@@H]1C(=O)C(C(N)=O)=C(O)[C@@]2(O)C(=O)C3=C(O)c4c(O)cccc4[C@@](C)(O)[C@H]3[C@H](O)[C@@H]12`: the AC50 is 11.9 µM (active).

`S=C1NCCN1`: the compound was classed as inactive.

In the case of `CCC(=O)Nc1ccc(Cl)c(Cl)c1`, the compound was classed as inactive.

The next assay has as its target CDK2 (gene 1017) (UniProt P24941). The experiment in a line: NVS_ENZ_hCDK2: NovaScreen (NVS) Enzymatic Assay for human Cyclin-Cependent Kinase 2 (CDK2) (AID 2283144). The method, boiled down:
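Compounds screened in duplicate at 25 uM, then in singleton concentration-response to a maximum of 50 uM, against recombinant CDK2; kinase activity read 1 hr after dosing by fluorescence with mobility-shift separation of substrate and product.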
In the case of `CCCCN(CC)c1c([N+](=O)[O-])cc(C(F)(F)F)cc1[N+](=O)[O-]`, the call was inactive.

For the compound `CCNc1nc(Cl)nc(NC(C)(C)C#N)n1`, the outcome was inactive.

As for `CCOP(=O)(NC(C)C)Oc1ccc(SC)c(C)c1` (configuration not stated), the outcome was inactive.

Another assay addresses human Caspase 8 (CASP8), CASP8 (gene 841) (UniProt Q14790). The experiment in a line: NVS_ENZ_hCASP8: NovaScreen (NVS) Enzymatic Assay for human Caspase 8 (CASP8) (AID 2283146). In short, it runs like this:
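The primary screen tested compounds in duplicate at a single 25 uM concentration, with actives followed up in concentration series. Activity of recombinant (E. coli) protease was measured by fluorescence 1 h post-dose, as signal loss against DMSO.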
Consider `Nc1nc(N)nc(NC2CC2)n1`, for which the compound was called inactive.

As for `O=C(O)c1cc(Oc2ccc(C(F)(F)F)cc2Cl)ccc1[N+](=O)[O-]`, the compound was called inactive.

Take `CC(C)=CC1C(C(=O)OCN2C(=O)C3=C(CCCC3)C2=O)C1(C)C` (configuration not stated): the half-maximal activity concentration (AC50) is 25 µM (active).

As to `CN(C)[C@@H]1C(=O)C(C(N)=O)=C(O)[C@@]2(O)C(=O)C3=C(O)c4c(O)cccc4[C@@](C)(O)[C@H]3[C@H](O)[C@@H]12`, the AC50 is 15.8 µM (active) and the compound was classed as inactive.

In the case of `Cc1nn(-c2cc(NS(C)(=O)=O)c(Cl)cc2Cl)c(=O)n1C(F)F`, the compound was called inactive.

For `S=C1NCCN1`, the outcome was inactive.

For the compound `COc1ccc(C(=CC(=O)N2CCOCC2)c2ccc(Cl)cc2)cc1OC`, the compound was called inactive.
